What was measured:
[1] = tested on: Human papillomavirus type 1a protein E7 (residues 44-93); test: HPV1a E7 fragment binders on microarrays, primary screen, biochemical, small-molecule microarray, residues 44-93, 635 nm fluorescence (AID 1108); settings: small-molecule microarray binding, fluorescence 635 nm; higher = more signal;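 note: E7 fragment applied at 1 µg/mL in TBST for 1 h at 4 C; score combines spot fluorescence with its signal to noise ratio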
[2] = modulators of HCV replicon luciferase signal, primary screen, HCV replication inhibitor project, Huh7 cells, luciferase reporter (AID 1109); settings: 48 h, higher = more signal;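 note: huh7 hepatoma cells harbouring a luciferase neomycin HCV replicon reporter; luciferase luminescence as measure of HCV replicon replication; test concentration not given here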
[3] = target: Left-right determination factor 2 (Homo sapiens) (UniProt O00292); test: LEFTY2 binders on small-molecule microarrays, primary screen, biochemical, small-molecule microarray, 635 nm fluorescence scan (AID 1110); settings: LEFTY2 binding, higher = more signal
Chain of Left-right determination factor 2 (Homo sapiens) (O00292 whole entry, looked up): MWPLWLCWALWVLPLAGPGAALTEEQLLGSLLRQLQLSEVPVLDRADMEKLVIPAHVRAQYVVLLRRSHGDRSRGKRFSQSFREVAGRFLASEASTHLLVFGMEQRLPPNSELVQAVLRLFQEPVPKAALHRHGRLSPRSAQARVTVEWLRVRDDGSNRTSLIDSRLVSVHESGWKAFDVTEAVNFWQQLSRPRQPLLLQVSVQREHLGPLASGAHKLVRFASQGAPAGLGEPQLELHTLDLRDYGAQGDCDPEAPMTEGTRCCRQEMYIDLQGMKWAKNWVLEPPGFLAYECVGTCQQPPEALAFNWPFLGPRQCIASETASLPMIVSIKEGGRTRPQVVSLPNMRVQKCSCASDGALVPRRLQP

[4] = target: Calmodulin-1 (Homo sapiens) (UniProt P0DP23); test: CALM1 binders on microarrays, EGTA buffer, profiling panel, biochemical, small-molecule microarray, Cy5-labelled CALM1 (AID 1111); settings: Cy5-CALM1 binding fluorescence, higher = more signal;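 note: labelled calmodulin applied in Tris saline Tween buffer holding calcium plus EGTA and DTT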
[5] = target: Calmodulin-1 (Homo sapiens) (UniProt P0DP23); test: calcium-bound CALM1 binders on microarrays, profiling panel, artefact control for SMM control-protein annotation, biochemical, small-molecule microarray, Cy5-labelled CALM1, plus calcium (AID 1112); settings: Cy5-CALM1 binding fluorescence, higher = more signal;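 note: score merges spot fluorescence with signal to noise from triplicate slides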
[6] = small-molecule microarray binders of probe aWnt5a, primary screen, biochemical, biotinylated probe, 635/667 nm fluorescence (AID 1113); settings: higher = more signal;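 note: score merges 667 nm fluorescence intensity with signal-to-noise per printed feature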
[7] = small-molecule microarray binders of probe aShh, primary screen, biochemical, biotinylated probe, 635/667 nm fluorescence (AID 1114); settings: higher = more signal;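 note: probe is biotin-labelled aShh protein from a stem cell growth factor screen; measures binding of labelled protein to compounds printed on the slide; score merges feature fluorescence at 667 nm with signal-to-noise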
[8] = small-molecule microarray binders of probe aNog, primary screen, biochemical, biotinylated probe, 635/667 nm fluorescence (AID 1115); settings: higher = more signal;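 note: probe is biotinylated aNog protein used at 0.15 µg/mL for 1 h at 4 C; z-score combines 667 nm fluorescence of each spot with its signal to noise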
[9] = target: Torsin-1A-interacting protein 1 (Homo sapiens) (UniProt Q5JTV8); test: LAP1 binders from COS7 cell lysate, primary screen, small-molecule microarray, 635/667 nm fluorescence (AID 1116); settings: COS7-hLAP1 lysate binding, 635 nm fluorescence, higher = more signal
Chain of Torsin-1A-interacting protein 1 (Homo sapiens) (Q5JTV8 whole entry, looked up): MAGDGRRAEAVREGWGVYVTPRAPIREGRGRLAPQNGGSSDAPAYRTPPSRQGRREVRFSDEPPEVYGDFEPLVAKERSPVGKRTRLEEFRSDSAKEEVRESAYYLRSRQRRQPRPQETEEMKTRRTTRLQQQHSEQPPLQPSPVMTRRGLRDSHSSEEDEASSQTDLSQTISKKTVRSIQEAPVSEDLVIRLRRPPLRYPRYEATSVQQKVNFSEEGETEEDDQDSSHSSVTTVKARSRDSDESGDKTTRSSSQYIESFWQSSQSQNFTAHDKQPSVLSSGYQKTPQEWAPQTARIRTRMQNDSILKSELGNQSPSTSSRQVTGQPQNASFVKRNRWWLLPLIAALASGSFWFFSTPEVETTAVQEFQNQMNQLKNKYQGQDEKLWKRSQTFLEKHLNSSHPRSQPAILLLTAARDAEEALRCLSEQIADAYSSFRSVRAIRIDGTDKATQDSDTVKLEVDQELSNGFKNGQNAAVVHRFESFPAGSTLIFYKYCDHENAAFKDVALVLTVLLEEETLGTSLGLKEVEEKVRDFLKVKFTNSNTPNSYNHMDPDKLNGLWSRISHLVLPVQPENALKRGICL

[10] = target: Alpha-bungarotoxin (Bungarus multicinctus) (UniProt P60615); test: alpha-bungarotoxin binders on microarray, profiling panel, artefact control for SMM control protein annotation, biochemical, small-molecule microarray, Alexa647 label, 635/667 nm fluorescence (AID 1117); settings: alpha-BTX-A647 binding fluorescence, higher = more signal
Chain of Alpha-bungarotoxin (Bungarus multicinctus) (P60615 whole entry, looked up): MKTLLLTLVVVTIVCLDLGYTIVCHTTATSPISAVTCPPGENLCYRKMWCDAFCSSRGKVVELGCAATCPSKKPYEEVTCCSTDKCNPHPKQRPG

| Compound | composite z-score [1] | z-score [2] | composite z-score [3] | composite z-score [4] | composite z-score [5] | composite z-score [6] | composite z-score [7] | composite z-score [8] | composite z-score [9] | composite z-score [10] |
| --- | --- | --- | --- | --- | --- | --- | --- | --- | --- | --- |
| CC(C)=CCCC(C)=CC(O)C1C=CC2C(=O)N(c3ccccc3)C(=O)C2N1Nc1ccccc1 (stereo not given) | 0.704 | -0.517 | 0.12 | 2.23 | 1.18 | 0.139 | 0.393 | 1.88 | 1.03 | 2.95 |
| COC(=O)c1ccc(C(O)C2C=CC3C(=O)N(c4ccccc4)C(=O)C3N2Nc2ccc(C#N)cc2)o1 (stereo not given) | 1.18 | -0.133 | 0.196 | -0.118 | -0.637 | 0.0136 | 0.582 | 0.363 | 0.681 | -0.187 |
| CCOC(=O)C[C@H]1[C@H](OC(=O)c2ccc(C(=O)c3ccccc3)cc2)[C@@H](NC(=O)C2CCCCC2)c2cc(OCCCO)ccc2N1C(=O)c1ccccc1 | 1.34 | -2.27 | 0.239 | 0.541 | -0.0224 | -0.0346 | 0.0483 | -0.158 | 0.512 | 0.745 |
| [N-]=[N+]=NCc1ccccc1C[C@]1(C(=O)NCCN2CCOCC2)N=C(c2ccc(OCCCO)cc2)O[C@H]1c1ccccc1N=[N+]=[N-] | 0.927 | -1.76 | 0.391 | 1.2 | 0.655 | 0.0903 | 0.21 | 1.73 | 1.51 | 0.919 |
| C#CCN(C(/C=C/c1ccccc1)CO)C(C(=O)O)c1ccccc1 (stereo not given) | -0.943 | -0.206 | 0.111 | -0.238 | -0.707 | -0.0981 | -0.2 | -0.242 | -0.58 | 0.127 |
| C[N+](C)(C)CCCCCCNC(=O)[C@H]1C[C@H]2C(=O)N3CCC[C@H]3C(=O)N2[C@H]1c1ccc(O)cc1 | 1.41 | 0.741 | 0.26 | 0.0573 | -0.965 | -0.178 | 0.0639 | -0.29 | 0.541 | -0.37 |
| COc1ccc([Si](C)(C)[C@H]2[C@H](CCn3cc(CCO)nn3)O[C@@]3(C(=O)N(Cc4ccc(N5CCOC5=O)cc4)c4ccccc43)[C@@H]2C)cc1 | 0.469 | -4.2 | -0.129 | 0.122 | 0.0117 | -0.124 | 0.0469 | 0.0581 | 1.03 | 1.27 |
| COc1ccc(CCNC(=O)[C@@]2(Sc3ccc(C)cc3)CC(=O)N(Cc3ccccc3Cl)[C@@H]2c2ccc(CO)cc2I)cc1 | 0.552 | -1.98 | -0.736 | -0.252 | -0.0371 | -0.184 | 0.157 | 0.384 | 1.08 | 0.42 |
| [N-]=[N+]=NCc1ccccc1C[C@]1(C(=O)O)N=C(c2ccc(OCCCO)cc2)O[C@H]1c1ccccc1CN=[N+]=[N-] | 1.43 | -1.21 | -0.524 | 1.74 | 0.411 | -0.0792 | -0.0146 | 1.16 | 0.978 | 1.68 |
| [N-]=[N+]=NCc1ccccc1C[C@@]1(C(=O)N2CCOCC2)N=C(c2ccc(OCCCO)cc2)O[C@@H]1c1ccccc1CN=[N+]=[N-] | -0.422 | -2.43 | -0.269 | 2.2 | 1.06 | 0.324 | 0.167 | -0.434 | 1.27 | 2.21 |
| CC(C)CNC(=O)[C@@]1(c2ccc([N+](=O)[O-])cc2)CC(=O)N(CC23CC4CC(CC(C4)C2)C3)[C@@H]1c1ccc(CO)cc1 | 1.07 | -2.62 | -0.15 | -0.367 | 0.113 | 0.0215 | -0.0709 | 1.23 | 1.96 | 0.438 |
| COc1ccc(C(=O)Nc2cccc(CN3C(=O)[C@]4(O[C@H](CC(=O)N5CCC[C@H]5CO)[C@@H]([Si](C)(C)c5ccc(OC)cc5)[C@@H]4C)c4ccccc43)c2)cc1 | 1.23 | -2.84 | 0.419 | 0.418 | 0.252 | -0.0285 | -0.0959 | 0.0733 | 1.06 | 0.954 |
| COCCOC(=O)N1C(=O)[C@@]2(c3cc(C#CCC(C(=O)OC)C(=O)OC)ccc31)[C@H](C(=O)N1CCN(c3ncccn3)CC1)[C@H]1C(=O)O[C@H](c3ccccc3)[C@H](c3ccccc3)N1[C@@H]2c1ccc(OCCO)cc1 | 1.34 | -0.974 | 0.521 | 0.505 | -0.127 | -0.0778 | -0.2 | -0.213 | 0.383 | 0.536 |
| C[C@H]1NC(=O)[C@H](Cc2ccccc2)NC(=O)[C@@]23C(=O)N[C@@H](Cc4ccccc4)C2[C@H](C)[C@@]2(C)O[C@H]2C3/C=C/C/C=C\CNC1=O (stereo not given in full) | -0.794 | 0.136 | 0.133 | -0.638 | -0.859 | -0.146 | -0.324 | -0.429 | -0.214 | -0.407 |

Source: PubChem BioAssay
